From PubChem BioAssay
A selection: hits, their analogues and other compounds. The true share with any hit is near 6.9%.
BAZ2B inh: qHTS Assay for Inhibitors of BAZ2B. AID 504333, 2011. Bromodomain adjacent to zinc finger domain protein 2B (Homo sapiens), Q9UIF8. actives 4.4% (n = 360,000). Potency, µM (doses to about 114 µM), inactives show at the highest dose activity change, negative = inhibition, actives largely listed as inhibitors. AlphaScreen BAZ2B-H3K14Ac peptide displacement; note: % is set by controls: 0 for no effect and ±100 for the full control effect; nearly all actives have a fitted effect of over 60% in size
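AlphaScreen displacement of biotin-H3(5-23)K14Ac peptide (50 nM final) from BAZ2B (50 nM final) in PBS pH 7.4, 0.01% Tween-20; complex preformed 30 min RT, then compounds (top 110 uM) 30 min RT, beads 20 min dark.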
VDR inhibitor: Inhibitors of the vitamin D receptor (VDR): qHTS. Vitamin D3 receptor (Homo sapiens), P11473. VDR-SRC2-3 peptide fluorescence polarization, 2 h. Potency, µM, for inactives: max response, negative = inhibition, actives largely listed as inhibitors. actives 0.93% (n = 400,000); note: % is set by controls: 0 for no effect and ±100 for the full control effect
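The screen uses fluorescence polarization to detect compounds that interfere with recruitment of the SRC2-3 coactivator peptide to VDR; plates are read after 2 h at room temperature.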
HP1b chromo inh: HTS for Inhibitors of HP1-beta Chromodomain Interactions with Methylated Histone Tails; Chromobox protein homolog 1 (Homo sapiens), P83916; Potency, µM (series often up to 114 µM), inactives show at the top dose activity change, negative = inhibition, actives largely listed as inhibitors; actives 0.56% (n = 390,000); AID 540317, 2011; AlphaScreen HP1-beta / biotin-H3K9me3 peptide binding; note: nearly all actives have a fitted effect of over 70% in size
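AlphaScreen: HP1-beta (50 nM) preformed 30 min with biotin-H3(1-18)K9me3 peptide (50 nM) in PBS pH 7.4, 0.01% Tween-20. Compound added for 30 min at RT, then streptavidin donor/nickel chelate acceptor beads (10 ug/mL) for 30 min.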
JMJD2A Tudor inh: qHTS Assay for Inhibitors of JMJD2A-Tudor Domain. Lysine-specific demethylase 4A (Homo sapiens), O75164. Potency, µM (series often up to 114 µM), inactives show top-dose activity change, negative = inhibition, usual class: inhibitors. actives 4.4% (n = 390,000). AlphaScreen JMJD2A-Tudor / H3K4me3 peptide binding; note: % is set by controls: 0 for no effect and ±100 for the full control effect; nearly all actives have a fitted effect of over 50% in size
PLK1 PBD inh: qHTS for Inhibitors of PLK1-PDB (polo-like kinase 1 - polo-box domain): Primary Screen; Serine/threonine-protein kinase PLK1 (Homo sapiens), P53350; Plk1 PBD binding of FITC phosphopeptide, fluorescence polarization; Potency, µM, for inactives: max response, negative = inhibition, hits mostly inhibitors; actives 2.8% (n = 360,000); AID 720504, 2013; note: series mostly up to about 57 µM; % is set by controls: 0 for no effect and ±100 for the full control effect; nearly all actives have a fitted effect of over 65% in size
Target sequence (P53350 whole entry, looked up, the tested form may be a part): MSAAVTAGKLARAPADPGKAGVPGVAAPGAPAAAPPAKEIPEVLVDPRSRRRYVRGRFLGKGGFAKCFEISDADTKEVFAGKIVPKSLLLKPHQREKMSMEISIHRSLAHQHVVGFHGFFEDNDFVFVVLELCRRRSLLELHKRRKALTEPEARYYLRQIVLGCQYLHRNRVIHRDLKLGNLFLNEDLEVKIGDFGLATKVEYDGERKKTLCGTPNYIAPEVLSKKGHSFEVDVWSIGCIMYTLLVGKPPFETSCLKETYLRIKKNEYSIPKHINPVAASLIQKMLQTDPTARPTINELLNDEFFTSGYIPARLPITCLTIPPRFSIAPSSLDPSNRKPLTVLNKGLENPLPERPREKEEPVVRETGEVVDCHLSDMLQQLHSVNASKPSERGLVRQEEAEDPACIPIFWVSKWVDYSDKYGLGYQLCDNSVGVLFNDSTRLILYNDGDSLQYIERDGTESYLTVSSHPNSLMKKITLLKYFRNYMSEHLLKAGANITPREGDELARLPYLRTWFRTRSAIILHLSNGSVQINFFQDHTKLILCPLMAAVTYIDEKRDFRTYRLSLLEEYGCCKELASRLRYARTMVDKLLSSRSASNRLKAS
L3MBTL1 block: qHTS Assay for the Inhibitors of L3MBTL1 | Potency, µM (titrated, usually from 57.1 µM), without a hit: at the top dose activity, negative = inhibition, most hits filed as inhibitors | actives 0.66% (n = 230,000) | Lethal(3)malignant brain tumor-like protein 1 (Homo sapiens), Q9Y468 | AlphaScreen L3MBTL1–H3K9me1 peptide binding; note: % is set by controls: 0 for no effect and ±100 for the full control effect; nearly all actives have a fitted effect of over 60% in size
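Read-out is AlphaScreen signal from streptavidin donor and nickel chelate acceptor beads (10 ug/mL final each) bridging L3MBTL1 (50 nM) and biotinylated K9-monomethylated H3(1-15) peptide (75 nM), after 30 min compound exposure at room temperature.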
* hit, by the source's call; ? = inconclusive; nt = not tested or not shown; [ ] = remark or other dose. Calls come from the whole dose curve; as a rule, active = well fitted curve in the direction sought with a large enough effect; inconclusive = small, poorly fitted or top-dose-only effect, or another doubt; inactive = no such curve, though single readings can be large; an effect the other way counts as inactive or inconclusive. Potency is the fitted concentration of half-maximal effect.

SMILES	BAZ2B inh	VDR inhibitor	HP1b chromo inh	JMJD2A Tudor inh	PLK1 PBD inh	L3MBTL1 block
C[N+](C)(C)CCN(Cc1ccc(Cl)cc1)c1ccccn1	50µM*	7%	23%	-35%	1%	2%
CC1(C(=O)NC2CCCCC2)Cc2ccccc2C(=O)N1Cc1ccccc1Cl (centres undefined)	23%	4%	62%	24%	nt	nt
CC(O)c1cccc2cc(C(O)CNC(C)(C)C)oc12 (centres undefined)	nt	7%	nt	nt	nt	nt
Cc1ccc2c(Cl)c(Cc3ccccc3)c(=S)[nH]c2n1	nt	-18%	?	32µM*	?	nt
CCOC(=O)N1CCc2c(sc3c2c(=O)n(Cc2ccccc2)c(=O)n3CC(=O)Nc2ccc(F)cc2)C1	-13%	-7%	43%	-9%	nt	nt
CCc1nc2ccc(C(=O)NCCc3c[nH]c4ccccc34)cn2c1N(C)Cc1ccc(N(C)C)cc1	nt	nt	nt	nt	6%	nt
COc1ccc(/C=C2\CN(Cc3ccccc3)C/C(=C\c3ccc(OC)c(O)c3)C2=O)cc1O	40µM*	?	?	?	-16%	nt
Cc1csc2nc(COC(=O)c3ccc(F)cc3)cc(=O)n12	-3%	9%	69%	2%	nt	nt
CSc1ccc(CN2CCC2(C)C(=O)NC2CCN(Cc3ccccc3)CC2)cc1 (centres undefined)	nt	nt	nt	nt	0%	nt
CC(C)OC(=O)/C(=C/c1ccco1)c1ccccc1	22%	-3%	-1%	5%	-4%	10%
Cc1ccccc1NC(=O)CN1C(=O)COc2ccc(Cl)cc21	?	-19%	20%	?	24µM*	2%
Cc1cc2nc3ccc(=[N+](C)C)cc-3sc2cc1N	35µM*	?	30%	?	?	-38%
CC(C)C(NC(=O)c1cccnc1)C(=O)O (centres undefined)	-1%	79µM*	167%	-2%	-3%	8%
COc1cccc(C(=O)OCC(=O)NC23CC4CC(CC(C4)C2)C3)c1	nt	4%	48%	0%	0%	4%
Nc1ccn(-c2ncc(C(F)(F)F)cc2Cl)c(=O)n1	-17%	-10%	42%	4%[57.1 µM]	1%	6%
COc1ccc(/C=C2\SC(=S)N(C(Cc3ccccc3)C(=O)O)C2=O)cc1 (centres undefined)	40µM*	-17%	?	?	27µM*	?
CCc1ccc2c(c1)C(NC(C)=O)C(=O)N2CCN1CCOCC1 (centres undefined)	13µM*	?	-18%[57 µM]	10µM*	-6%	nt
Cc1ccc2onc(CNC(=O)N3CCN(c4cccc(C)c4C)CC3)c2c1	-15%	-9%	19%	-21%	nt	nt
COc1cc(CN(C(=O)COc2ccccc2Cl)c2ccccn2)cc(OC)c1OC	-25%	0%	49%	-4%	nt	nt
CCCCOc1ccc2c(c1)C(=O)c1cc(O)ccc1-2	35µM*	-19%	45µM*	28µM*	-10%	?
O=C1Nc2cc(Cl)cnc2N2CCCC12 (centres undefined)	-2%	?	13%	-35%	30µM*	-10%
COc1cccc(OC)c1OCCNC(C)(C)C	50µM*	-17%	-11%	8.9µM*	-3%	4%
COc1ccc2sc(N(CCCN(C)C)C(=O)c3ccc(S(=O)(=O)N4CCc5ccccc5C4)cc3)nc2c1	-39%	14%	-25%	56µM*	-4%	-13%
COc1cc(OC)nc(Oc2cc(/C=N/O)ccc2OC)n1	-18%	13%	23%	-9%	-3%	nt
CCc1cc2c(c(CC)n1)CCC(=O)N2Cc1ccc(-c2ccccc2-c2nn[nH]n2)cc1	nt	-3%	nt	nt	nt	nt
SMILES	BAZ2B inh	VDR inhibitor	HP1b chromo inh	JMJD2A Tudor inh	PLK1 PBD inh	L3MBTL1 block
CN1/C(=C/C(=O)c2nc(S(C)(=O)=O)ncc2Cl)C(C)(C)c2ccccc21	?	50µM*	8%	-32%	?	-20%
Cc1cccc(Nc2cc(C)c3c(O)cccc3n2)c1C	40µM*	12%	-3%	45µM*	3%	-10%
CCOc1ccc(C(=O)Cn2c(=O)n3nc(CCn4nc(C)cc4C)nc3c3cc(OC)c(OC)cc32)cc1	-8%	-3%	31%	-12%	nt	nt
CC(C)=CCc1c2c(c(O)c3c(=O)c4c(oc13)-c1cc(O)c(O)cc1OC4C=C(C)C)C=CC(C)(C)O2 (centres undefined)	nt	2%	?	35µM*	1%	nt
COc1cc(C2NC(=O)C(C#N)=C(S)N2c2ccc(C)cc2)ccc1OC(C)C (centres undefined)	-35%	28µM*	24%	-16%	?	nt
O=C(O)c1cccc(NC(=S)N/N=C/c2cccc(O)c2)c1	-23%	-1%	-7%	-17%	-14%	16%
O=C(O)CCCC(=O)Nc1ccn(-c2ccccc2)n1	13%	-13%	-3%	-31%[11.4 µM]	11µM*	3%
CCN(CC)S(=O)(=O)c1ccc(NC(=O)NCc2noc3ccc(C)cc23)cc1	-1%	0%	54%	-17%	nt	nt
Cc1ccc(C(=O)NC(=S)NNC(=O)COc2ccccc2C)cc1	4%	-24%	-14%	22µM*	-11%	16%
CCN1CCN(CC(=O)Nc2cc(F)ccc2C)CC1	11%	-8%	11%	-4%[11.4 µM]	1%	nt
O=C(Nc1c(F)cccc1F)c1cnc(N2CCN(c3ccccn3)CC2)c2ccccc12	-4%	5%	20%	-6%	2%	nt
O=[N+]([O-])c1ccccc1S(=O)(=O)Oc1ccc(C(=S)N2CCOCC2)cc1	-27%	-1%	?	?	5.3µM*	-2%
O=C1CCCC(=NCc2ccco2)C1	9%	-11%	15%	-10%	-9%	-2%
O=[N+]([O-])c1ccccc1-c1ccc(C(=S)N2CCCCC2)o1	25µM*	?	50µM*	45µM*	-19%	?
O=C(Nc1ccccc1)N1CCCC2CCCCC21 (centres undefined)	-6%	5%	34%	-9%	-5%	-3%
CCOc1ccc(C(=O)Nc2cc(-c3ccccc3)no2)cc1	-1%	10%	29%	-21%	nt	nt
